Potency, outcome and activity change, negative = inhibition data for 28 compounds are collected here from PubChem BioAssay (NCATS).

Assay [1] addresses Calcium and integrin-binding protein 1 (Homo sapiens) (UniProt Q99828). The assay is described as follows: Primary qHTS for Identification of Calcium Integrin Binding Protein 1 (CIB1) Competitor (AID 1508620).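 Note: GST tagged CIB1 binding a fluorescein labelled alphaIIb integrin peptide tracer; top concentration of the series differs between compounds; % is set by controls: 0 for no effect and ±100 for the full control effect.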 Summed up: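 Fluorescence polarization competition: CIB1-GST (1 uM final) preincubated with compound 15 min at room temperature, then FITC-labeled alphaIIb peptide (100 nM final) added for another 15 min. Polarization read at Ex 480/Em 540.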
In general terms: In qHTS, concentration-response curves come from the screen itself.

Assay [2] is described as follows: Primary qHTS for small molecule stabilizers of the endoplasmic reticulum resident proteome: Secreted ER Calcium Modulated Protein (SERCaMP) assay (AID 1508630). Note: % is set by controls: 0 for no effect and ±100 for the full control effect. Summed up: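 GLuc-SERCaMP-expressing SH-SY5Y cells, pretreated 16 h with compound, are challenged with thapsigargin to empty ER calcium stores; after 4 h, coelenterazine is added directly to the medium and luminescence is imaged.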

The nature of assay [3]: A High-Content qHTS Against Drug Library for the Identification of Small Molecules that Inhibit DYT1 Early Onset Primary Dystonia-Associated Cell Pathology (AID 1645839; calls by dose curve). Summed up: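 Readout: %pathology, the punctate EGFP-TorsinA distribution from imaging, as the primary channel and cell count as the toxicity counterscreen. HEK293 Flp-In cells expressing delE TorsinA were induced with tetracycline and treated with compound for 48 h.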

The target in assay [4] is Cytochrome P450 2D6 (Homo sapiens) (UniProt P10635). The assay is described as follows: Cytochrome P450 family 2 subfamily D member 6 (CYP2D6) small molecule antagonists: luciferase biochemical (cell-free) qHTS assay (AID 1645840; active = well fitted curve in the direction sought with a large enough effect in the repeat runs; an effect the other way counts as inactive or inconclusive; note: nearly all actives have a fitted effect of over 55% in size; note: potency is the fitted concentration of half-maximal effect; for activity change, negative = inhibition: % is set by controls: 0 for no effect and ±100 for the full control effect). Summed up:
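P450-Glo luminescent screen: recombinant CYP2D6 enzyme–proluciferin substrate mix preincubated with compound 10 min at room temperature, then NADPH regeneration added for 1 h at room temperature. Detection reagent added for 20 min; luciferin light read as relative luminescence units.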

The target in assay [5] is Cytochrome P450 2C9 (Homo sapiens) (UniProt P11712). The assay is described as follows: Cytochrome P450 family 2 subfamily C member 9 (CYP2C9) small molecule antagonists: luciferase biochemical (cell-free) qHTS assay (AID 1645842; active = well fitted curve in the direction sought with a large enough effect in the repeat runs; an effect the other way counts as inactive or inconclusive; note: nearly all actives have a fitted effect of over 55% in size; note: potency is the fitted concentration of half-maximal effect). Summed up:
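Luminescence, after 20 min with luciferin detection reagent, reflected CYP2C9 turnover during a 1 h NADPH-driven reaction at 37C. Enzyme-substrate mix contained 0.4% bovine serum albumin and was preincubated with compound 10 min at room temperature.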

Assay [6] can be described thus: Primary qHTS for inhibitors of nuclear receptor binding SET domain protein 2 (NSD2) in an isogenic RCH-ACV NSD2 p.E1099K mutant (9B) (AID 1645876). Note: nearly all actives have a fitted effect of over 70% in size. Note: potency is the fitted concentration of half-maximal effect.
The nature of assay [7]: Primary qHTS for inhibitors of nuclear receptor binding SET domain protein 2 (NSD2) in an RCH-ACV wild type WT cells (2C) (AID 1645877). Note: nearly all actives have a fitted effect of over 70% in size. Note: potency is the fitted concentration of half-maximal effect.
Assay [8] addresses Cytochrome P450 3A4 (Homo sapiens) (UniProt P08684). In words: Cytochrome P450 family 3 subfamily A member 4 (CYP3A4) small molecule antagonists: luciferase qHTS assay (AID 1645841; active = well fitted curve in the direction sought with a large enough effect in the repeat runs; an effect the other way counts as inactive or inconclusive; note: nearly all actives have a fitted effect of over 45% in size; note: potency is the fitted concentration of half-maximal effect). In a few lines:
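P450-Glo CYP3A4 enzyme with proluciferin substrate was preincubated with DMSO-dissolved compounds for 10 min at room temperature. NADPH regeneration solution started a 1 h reaction. Detection reagent stopped it, and luminescence was read after 20 min.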

A short description of assay [9]: Confirmatory qHTS to identify inhibitors of SARS-CoV-2 cell entry (AID 1645844; calls by dose curve; note: % is set by controls: 0 for no effect and ±100 for the full control effect; nearly all actives have a fitted effect of over 45% in size). Summed up: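 HEK293-ACE2 cells (Expi293F stably expressing human ACE2) were pretreated with compounds for 1 hr at 37C, then infected with MLV-based particles carrying Wuhan-Hu-1 spike (C-terminal 19-aa truncation). Luciferase luminescence read after 48 hr; normalized to spike PP (100%) and bald PP (0%).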

A short description of assay [10]: Cytotoxicity counterscreen for inhibitors of SARS-CoV-2 cell entry (AID 1645845; calls by dose curve; note: nearly all actives have a fitted effect of over 50% in size). In a few lines: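 Expi293F/hACE2 cells seeded overnight; cpd pin-transferred in DMSO, 1 h preincubation, + media, 48 h 37 C 5% CO2; ATPLite 1step luminescence; normalized to cells and no cells.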
For orientation: Counterscreens check selectivity or assay interference.

Assay [11] can be described thus: VSVG counterscreen qHTS to identify inhibitors of SARS-CoV-2 cell entry (AID 1645847; calls by dose curve; note: % is set by controls: 0 for no effect and ±100 for the full control effect; nearly all actives have a fitted effect of over 65% in size). Summed up:
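Luminescence read after 48 h infection at 37 C with VSV-G-pseudotyped MLV particles, following 1 h compound exposure of Expi293F cells stably expressing human ACE2; scaled between bald particle and VSV-G particle wells.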

The next assay concerns the target Papain (Carica papaya) (UniProt P00784). In words: Primary qHTS assay for inhibitors of the protease papain (AID 1645873).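 Note: papain turnover of Z-FR-AMC read as the AMC fluorescence gain over 10 min; % is set by controls: 0 for no effect and ±100 for the full control effect.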
Assay [12] can be described thus: Primary qHTS to identify inhibitors of SARS-CoV-2 cell entry (AID 1645846; calls by dose curve; note: nearly all actives have a fitted effect of over 45% in size). The settings on record: activity change, negative = inhibition: at 57.1 µM (top of the series) unless noted. Summed up: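 Entry measured by luciferase signal 48 h after adding SARS-CoV-2-S pseudotyped MLV particles to HEK293-ACE2 cells preincubated 1 h with compounds. Normalisation: bald particles and spike particles.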

Records with an inconclusive call do not appear. Activity calls are given as the source filed them. Unless noted, calls come from the whole dose curve; as a rule, active = well fitted curve in the direction sought with a large enough effect; inconclusive = small, poorly fitted or top-dose-only effect, or another doubt; inactive = no such curve, though single readings can be large; an effect the other way counts as inactive or inconclusive.

Cytochrome P450 2C9 (Homo sapiens), sequence (P11712 whole entry, looked up): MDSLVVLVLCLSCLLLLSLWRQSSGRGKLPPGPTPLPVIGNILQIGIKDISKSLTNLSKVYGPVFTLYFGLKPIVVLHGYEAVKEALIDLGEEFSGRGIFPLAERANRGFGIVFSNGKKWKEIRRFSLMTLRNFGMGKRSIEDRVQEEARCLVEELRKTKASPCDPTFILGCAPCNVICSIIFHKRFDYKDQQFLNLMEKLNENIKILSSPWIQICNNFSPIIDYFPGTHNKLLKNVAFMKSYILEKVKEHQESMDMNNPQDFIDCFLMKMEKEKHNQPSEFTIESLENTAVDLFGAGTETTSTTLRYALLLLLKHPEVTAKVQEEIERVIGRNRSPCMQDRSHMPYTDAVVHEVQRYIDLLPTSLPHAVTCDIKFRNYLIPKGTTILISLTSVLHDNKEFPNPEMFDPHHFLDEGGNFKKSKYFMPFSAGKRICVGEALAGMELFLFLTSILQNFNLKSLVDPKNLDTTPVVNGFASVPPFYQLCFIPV
Calcium and integrin-binding protein 1 (Homo sapiens), sequence (Q99828 whole entry, looked up): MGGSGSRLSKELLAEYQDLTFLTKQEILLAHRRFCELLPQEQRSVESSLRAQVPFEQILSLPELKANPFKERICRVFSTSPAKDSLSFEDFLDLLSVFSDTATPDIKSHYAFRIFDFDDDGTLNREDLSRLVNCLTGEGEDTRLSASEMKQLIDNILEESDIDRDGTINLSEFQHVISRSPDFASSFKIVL
Cytochrome P450 2D6 (Homo sapiens), sequence (P10635 whole entry, looked up): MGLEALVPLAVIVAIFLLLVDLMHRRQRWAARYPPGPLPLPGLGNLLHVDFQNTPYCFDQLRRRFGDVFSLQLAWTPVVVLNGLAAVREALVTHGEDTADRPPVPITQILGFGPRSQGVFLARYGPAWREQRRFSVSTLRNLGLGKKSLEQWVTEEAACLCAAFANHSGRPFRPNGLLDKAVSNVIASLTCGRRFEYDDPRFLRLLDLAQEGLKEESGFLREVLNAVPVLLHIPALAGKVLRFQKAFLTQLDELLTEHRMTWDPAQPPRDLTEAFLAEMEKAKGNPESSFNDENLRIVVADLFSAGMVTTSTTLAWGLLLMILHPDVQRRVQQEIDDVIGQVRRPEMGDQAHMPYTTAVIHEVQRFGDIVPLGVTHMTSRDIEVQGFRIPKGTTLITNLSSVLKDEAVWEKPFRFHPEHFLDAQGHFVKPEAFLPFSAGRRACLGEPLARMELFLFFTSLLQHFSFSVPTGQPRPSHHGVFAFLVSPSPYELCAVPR
Cytochrome P450 3A4 (Homo sapiens), sequence (P08684 whole entry, looked up): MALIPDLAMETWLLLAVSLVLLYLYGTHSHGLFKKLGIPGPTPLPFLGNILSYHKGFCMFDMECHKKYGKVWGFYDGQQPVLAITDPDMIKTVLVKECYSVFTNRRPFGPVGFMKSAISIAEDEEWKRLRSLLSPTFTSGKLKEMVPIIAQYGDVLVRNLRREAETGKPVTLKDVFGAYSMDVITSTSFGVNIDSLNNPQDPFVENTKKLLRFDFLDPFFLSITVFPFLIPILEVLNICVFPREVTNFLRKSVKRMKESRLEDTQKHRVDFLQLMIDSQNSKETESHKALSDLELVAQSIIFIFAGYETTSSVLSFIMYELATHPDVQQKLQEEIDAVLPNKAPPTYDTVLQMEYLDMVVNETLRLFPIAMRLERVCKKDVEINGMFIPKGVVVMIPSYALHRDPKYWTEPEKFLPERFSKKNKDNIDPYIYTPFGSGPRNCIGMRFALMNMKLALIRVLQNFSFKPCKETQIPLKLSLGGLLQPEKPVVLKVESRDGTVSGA
Papain (Carica papaya), sequence (P00784 whole entry, looked up): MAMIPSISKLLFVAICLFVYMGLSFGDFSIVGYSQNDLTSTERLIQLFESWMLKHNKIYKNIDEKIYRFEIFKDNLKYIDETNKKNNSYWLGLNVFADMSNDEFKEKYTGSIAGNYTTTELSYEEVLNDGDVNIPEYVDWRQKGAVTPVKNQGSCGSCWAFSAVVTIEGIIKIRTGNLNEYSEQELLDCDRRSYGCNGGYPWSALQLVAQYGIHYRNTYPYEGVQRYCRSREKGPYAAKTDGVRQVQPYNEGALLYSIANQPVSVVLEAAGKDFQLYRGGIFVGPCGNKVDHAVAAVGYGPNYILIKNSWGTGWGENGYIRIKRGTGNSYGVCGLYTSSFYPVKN

In the case of `CCCOC(=O)c1cncn1C(C)c1ccccc1` (stereo unspecified), the Potency entry in [1], in [2], in [4], in assay [6] and in [7] was “inactive” each time. Besides, the compound was classed as inactive in assay [3]. In [5], the Potency was 13.8 µM (active).

On to `CCC1(c2ccccc2)C(=O)N(COC)C(=O)N(COC)C1=O`, for which the Potency entry in [1], in [2], in assay [4], in assay [5], in assay [6] and in assay [7] was “inactive” each time. Further, in assay [3], the compound was classed as inactive.

Take `CN1CCC(O)(c2ccc(F)cc2)C(C(=O)c2ccc(F)cc2)C1` (stereo unspecified): the Potency entry in assay [1], in assay [2], in [5], in assay [6] and in assay [7] was “inactive” each time. In addition, the compound was classed as inactive in [3]. The Potency in [4] is 24.5 µM (active).

As for `CCN(CC)CCc1c[nH]c2ccccc12`, the Potency result in assay [1], in assay [2], in assay [8] and in assay [5] was “inactive” throughout. Besides, the Potency in assay [4] was 5.91 µM (active).

Take `CC(C)c1cccc(C(C)C)c1O`: the Potency result in assay [1], in assay [2], in assay [9], in [10], in assay [11] and in assay [6] was “inactive” throughout. For the same compound, the outcome (in [3]; with Papain (Carica papaya)) was inactive.

Take `CCN(CCO)CCn1c(Cc2ccccc2)nc2c1c(=O)n(C)c(=O)n2C`: the Potency result in assay [1], in assay [2], in [4], in assay [5], in assay [6] and in [7] was “inactive” in each case. Further, in [3], the result was inactive.

Turning to `CCN[C@@H](C)Cc1cccc(C(F)(F)F)c1`, the Potency result in [1], in assay [2], in assay [5], in assay [6] and in assay [7] was “inactive” throughout. For the same compound, in assay [3], the result was inactive. In assay [4], the Potency is 2.75 µM (active).

With `Nc1ccccc1`, the Potency result in assay [1], in assay [2], in [5], in assay [10], in [6] and in assay [7] was “inactive” throughout. Further, the result in assay [3] was inactive.

In the case of `COc1cccc(C(=O)CCN[C@@H](C)[C@H](O)c2ccccc2)c1`, the Potency result in [1], in [2] and in assay [10] was “inactive” throughout. The Potency in assay [4] is 1.55 µM (active); in assay [5] it was 30.9 µM (active); in assay [6], 16.8 µM (active); in assay [7], 9.44 µM (active).

In the case of `CNC(C)(C)Cc1ccccc1`, the Potency result in assay [1], in [2], in assay [5], in [12], in assay [6] and in [7] was “inactive” each time. Moreover, the call in assay [3] was inactive.

Take `COc1ccc2c(c1OC)C(=O)O[C@H]2[C@@H]1c2cc3c(cc2CCN1C)OCO3`: the Potency entry in assay [1], in assay [2], in [10], in assay [12], in assay [6] and in assay [7] was “inactive” throughout. Further, the Potency in assay [5] was 4.9 µM (active). For the same compound, the result with Papain (Carica papaya) was inactive.

As to `C=CCN1C[C@H](C)N([C@H](c2ccc(C(=O)N(CC)CC)cc2)c2cccc(OC)c2)C[C@H]1C`, the Potency entry in assay [1], in [2], in assay [5], in assay [6] and in assay [7] was “inactive” throughout. For the same compound, the outcome in assay [3] was inactive. Moreover, the Potency in assay [4] is 2.45 µM (active).

For `NC(=O)c1cc([N+](=O)[O-])cc([N+](=O)[O-])c1`, the Potency entry in [1], in assay [2], in assay [5], in [10], in [6] and in [7] was “inactive” throughout. The result in [3] was inactive. Besides, in assay [8], the Potency was 9.65 µM (active). Besides, the activity change, negative = inhibition in [12] was -10.7%.

On to `CC(C)=CC1C(C(=O)OCN2C(=O)C3=C(CCCC3)C2=O)C1(C)C` (stereo unspecified), for which the Potency entry in [1], in assay [2], in assay [6] and in assay [7] was “inactive” throughout. For the same compound, the outcome in assay [3] was inactive. Also, the results for the Potency in assay [4] and in [5] were 6.92 µM (active) and 8.71 µM (active), respectively.

As for `C[C@@H](N)[C@@H](O)c1ccccc1`, the Potency entry in assay [1], in assay [2], in assay [5], in [12], in assay [6] and in assay [7] was “inactive” throughout. For the same compound, in [3], the call was inactive.

With `O=C1OC(CCN2CCCCC2)OC1(c1ccccc1)c1ccccc1` (stereo unspecified), the Potency result in assay [1] and in assay [2] was “inactive” each time. In addition, the results for the Potency in assay [4], in assay [6] and in assay [7] were 0.617 µM (active), 8.41 µM (active) and 13.3 µM (active), respectively.

For the compound `CCC(C)(C)c1ccc(O)cc1`, the Potency result in assay [1], in assay [2], in assay [4] and in [6] was “inactive” in each case. In assay [3], the call was inactive.

Take `CN(C)CCc1c[nH]c2cccc(OP(=O)(O)O)c12`: the Potency result in assay [1], in [2], in assay [5], in [6] and in assay [7] was “inactive” throughout. The call in assay [3] was inactive.

As for `COC(=O)C(Cl)C(=O)OC`, the Potency result in assay [1], in [2], in assay [4], in assay [5], in assay [6] and in assay [7] was “inactive” throughout. Moreover, the compound was called inactive in assay [3].

Turning to `COc1cc(CCN)cc(OC)c1OC`, the Potency entry in assay [1], in assay [2] and in assay [5] was “inactive” in each case. In assay [3], the compound was called inactive. For the same compound, the Potency in assay [7] is 41.8 µM (active).

With `O=C1CN=C(c2ccccc2)c2cc([N+](=O)[O-])ccc2N1`, the Potency result in assay [1], in assay [2], in assay [4] and in [6] was “inactive” each time. Also, in assay [3], the call was inactive.

In the case of `CC(C)c1c(CN(C)C(C)Cc2ccccc2)n(C)n(-c2ccccc2)c1=O` (stereo unspecified), the Potency result in [1], in assay [2], in [4], in assay [6] and in [7] was “inactive” in each case. Further, the Potency in assay [5] is 7.76 µM (active).

Take `CN1CC[C@]23c4c5ccc(O)c4O[C@H]2[C@@H](O)C=C[C@H]3[C@H]1C5`: the Potency result in assay [1] is “inactive”. Further, the call in assay [3] was inactive.

Turning to `CC(Cc1ccccc1)N(C)Cc1ccco1` (stereo unspecified), the Potency result in assay [1], in [2], in assay [5], in [6] and in [7] was “inactive” in each case. The call in assay [3] was inactive. The Potency in assay [4] is 2.45 µM (active).

Consider `O=C(Nc1ccc(Br)cc1)c1cc(Br)cc(Br)c1O`, for which the Potency result in assay [1], in assay [2], in assay [12], in [6] and in [7] was “inactive” in each case. For the same compound, the Potency in [5] is 3.47 µM (active).

Consider `[N-]=[N+]=CC(=O)OC[C@H](N)C(=O)O`, for which the Potency entry in assay [1], in assay [2], in assay [5], in [6] and in [7] was “inactive” each time. In addition, the call in assay [3] was inactive.

As to `CCCCCCC(=O)CCCCCC/C=C/C[C@@H](O)[C@H](O)[C@@](N)(CO)C(=O)O`, the Potency result in assay [1], in assay [2], in assay [4], in [5], in assay [6] and in assay [7] was “inactive” throughout. Besides, in assay [3], the compound was called inactive.

As to `CC(C)(C)NCC(O)c1cc(Cl)c(N)c(C(F)(F)F)c1` (stereo unspecified), the Potency result in assay [1], in assay [2], in assay [5], in assay [10], in [6] and in assay [7] was “inactive” in each case. The Potency in assay [4] is 15.5 µM (active).
